Assay results reported in PubChem BioAssay AID1347423 (Functional Genomics Laboratory (NCATS/FGL), 2020).
The campaign covered roughly 52,000 sequences. About 210 (0.4%) were called active.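 How the source made its calls: active means gene whose silencing raises cell survival under the drug, median off-target-corrected z-score across its silencing RNAs 2 or more; inactive means the rest.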 This excerpt belongs to a sample that is enriched for actives.

Experiment: Resistance to Poly (ADP-Ribose) Polymerase inhibitor: Gene Identification via Genome-wide siRNA Screen
Conditions: mouse BRCA2 R2336H ES cells, olaparib, CellTiter-Glo viability; stronger effect = higher value
Summary of the method: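 Genome-wide siRNA screen (3 siRNAs/gene, 20 nM) in mouse ES cells carrying hypomorphic BRCA2 R2336H; olaparib 500 nM added 48 h post-transfection, CellTiter-Glo viability 72 h later. Normalized to plate-median negative control; MAD z-scores, gene median, seed-adjusted.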

Sequence | z-score
GGCAUCACUGAUGAAUGAATT against Pacsin2 | -0.947 (active)
GCUACGGAACAAUCACAGCTT against Jarid1d | 0.15 (inactive)
GGCUUUUUCCUCUACCCACTT against Trhde | 0.762 (inactive)
GGAAAUUCAGCAUGGAGCCTT against Vgll4 | -0.472 (inactive)
GGAUAAAUGGUUCUAGAAATT against 3110006P09Rik | -0.433 (active)
GGAAAACAGCUUUGAUUGGTT against E130009J12Rik | 1.42 (inactive)
GGAAGUAGAGACAGGAGGATT against AF119384 | 1.25 (inactive)
GGGUUUCUGUUAAUCCACATT against Hist1h3g | -1.25 (inactive)
CCUUGUACCCAGUAAAGUCTT against 2310007B03Rik | -2.34 (inactive)
GGUAUCUUCAAGUACAUGATT against BC011426 | 0.138 (inactive)
CCAGAACUUCCCAUUAAAATT against Alg8 | -0.0137 (inactive)
GCACCCGGCACUAGAAAAATT against Shoc2 | 0.638 (inactive)
CGGCAGGAUGAAUGAGAUCTT against Bccip | 0.692 (inactive)
GCUAUAUCUAAAGCUAUUCTT against Sgpp1 | 0.574 (active)
GGGUCCAUUGUCAAUGUCUTT against Cbr2 | -0.721 (inactive)
CGAUGUUUUCAUGAACGACTT against 0610012D17Rik | 0.421 (inactive)
GCUCGUCUAUGCUAUUUCUTT against Fath | 0.81 (active)
GGACGGACAUUUAUGACCCTT against Cpsf3 | -0.072 (inactive)
CGGUGAAAAACCUAUGUAUTT against 1700028P14Rik | 0.894 (inactive)
GGAAAUUUCUUAGCACGAATT against Ppp4r1 | 0.667 (inactive)
GCUGCAUCCGUAGAUGUUGTT against Fthfd | -0.992 (inactive)
GGCAGAAGCAAUGAACUAUTT against Npm1 | 3.59 (active)
GGAUACAUUAAUUGUUUGGTT against AW011752 | 0.68 (inactive)

Sequence | z-score
GCAAUGGUUGGUUCAAUAATT against 5730427C23Rik | -1.47 (inactive)
GGUACUCGGUUAUCAUGAATT against Olfr1403 | 1.39 (inactive)
GCUAAAAGGUAAGUACUUCTT against AB041803 | 0.00857 (inactive)
GGUUGUUUAAACUCAGUUUTT against Slco4c1 | -1.83 (inactive)
GCUAAAAUUGGAUCAAGGATT against Ccbp2 | 2.14 (inactive)
CCUCUCCAACAACCAACUATT against 2900010D03Rik | -1.42 (inactive)
GGCUCAACUGUGUUAAACATT against Tnfrsf4 | 0.801 (inactive)
CGUGGGAUUUAAUGAUCAATT against Nid2 | 0.787 (inactive)
GGGAUCGAUCAAUCAUAACTT against Tcfap2c | 1.8 (inactive)
GGCUAGCUAACUAUCUCUGTT against 9230105I15Rik | 0.89 (inactive)
CGUUGAUUUCCAAAGCUGUTT against Kcnc2 | 0.168 (inactive)
GGAAGACAUGAAAUUGUUCTT against Psma3 | -2.92 (inactive)
GGUGAUAGUCCACGAGGUUTT against Mbc2 | -1.31 (inactive)
GGCCGACAAGCGAUCAAAATT against AU040829 | -0.237 (inactive)
GGAUUGAGCUACAAGAAUATT against E330016A19Rik | -0.0566 (inactive)
GGAGUGUUUGAGAAAUACCTT against BC027342 | -0.283 (inactive)
GGGCACAACUUCAACAGCUTT against Cklfsf8 | 1.53 (inactive)
GGACUUCAUCAAAGUCUUATT against Cyp11a1 | -1.45 (inactive)
CCACACUGAGGACUAUAUUTT against Cstf1 | 0.623 (inactive)
GGACAAAGAAGACUCCCGATT against Dpf2 | 0.386 (inactive)
GGCAAAUGGUCUUUAUGCATT against Zfp606 | -0.699 (inactive)
GCUCUUCUCGCAUUCCUAUTT against Gpc2 | -0.68 (inactive)
GGUUUGAAAUCAGCAUGAUTT against A530065I17Rik | -0.647 (inactive)

Sequence | z-score
GGUUUUCUUAAAAUAGGAGTT against Tat | 3.69 (active)
GGCAUUGUGAAGCUGAAACTT against Ptpn9 | 1.93 (active)
GGUCCUCUAAAGAAUAAAGTT against Ela3b | 0.513 (active)
GCCUCCACAUAGCUUCAACTT against 1110030H02Rik | 1.14 (inactive)
GCCCUUUGGAUAACAGUGATT against Sufu | -0.968 (inactive)
CCCUACCUUGAACGAGUACTT against Apoa1 | 0.773 (active)
CGUGCAUGCAAAUUAUGUATT against 4933417O08Rik | -0.372 (inactive)
GGAAAUCUUACAGACUGAGTT against Grid2 | 2.5 (active)
GCUGUUUUAUCUCCAAUGGTT against Araf1 | 1.6 (active)
CGCGGGAUGAAGGAUAUAATT against LOC432589 | -2.23 (inactive)
GCAGAUAUUCUCUGUGCAGTT against Ccnf | 2.22 (inactive)
GCUGAGGGUUGAUUAGUGGTT against H2-Bl | -1.2 (inactive)
CGAAGCUAAAGGAUAUAGATT against 1110025H10Rik | 0.236 (inactive)
GGUCUUUUGGAAUCUCUGGTT against Crip3 | 1.26 (active)
CCAUGAUGAUAAUCUGAAUTT against B930090D16Rik | 0.709 (inactive)
CCAUGAUCAAGAUUGUGCUTT against Slc29a1 | -0.707 (inactive)
GCACGUAGUAAGAUGUUACTT against Rqcd1 | 2.53 (active)
GCGAACAGAAAAGACCAAUTT against Col4a5 | 1.11 (inactive)
GCCCGGUAAAGGUAUCCAUTT against Trp53bp1 | 1.78 (active)
GGCUUGGAAGGAUUAGAAGTT against 4930418G15Rik | -0.344 (inactive)
GGAAAAGGAGGUGGUACUGTT against Agc1 | 0.55 (inactive)
